According to PubChem BioAssay (Tox21):
Values without a mark were called inactive. Results filed as inconclusive are left out. A call without a number means that no potency is given here. The source made the active and inactive calls. Unless noted, the call rests on the fitted dose curve.

Assays:
[1] = Nuclear factor erythroid 2-related factor 2/antioxidant responsive element (Nrf2/ARE) small molecule agonists: qHTS cell viability counter screen in human keratinocytes (AID 1919968; active means well fitted curve in the direction sought with a large enough effect in the repeat runs; an effect the other way counts as inactive or inconclusive; further: nearly all actives have a fitted effect of over 55% in size)
How it was run: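 Parallel cytotoxicity read: KeratinoSens HaCaT cells, compound treatment 23 h, viability by CellTiter-Fluor fluorescence 1 h post-reagent.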

[2] = Nuclear factor erythroid 2-related factor 2/antioxidant responsive element (Nrf2/ARE) small molecule agonists: luciferase reporter gene qHTS assay in human keratinocytes (AID 1919969); further: nearly all actives have a fitted effect of over 35% in size; further: potency means the concentration at half of the fitted maximal effect
[3] = target: Gonadotropin-releasing hormone receptor (Homo sapiens) (UniProt P30968); experiment: Human gonadotropin-releasing hormone receptor (GnRHR) small molecule agonists, calcium flux assay in GnRHR-HEK293 cells (AID 1920063); further: nearly all actives have a fitted effect of over 35% in size
How it was run: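 Calcium flux, agonist mode, human GnRHR stably integrated in HEK293; dye 1 h at 37 C before compound; Ex/Em=480/540 kinetic read, 3 min; 15 concentrations, triplicate.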

[4] = target: KiSS-1 receptor (Homo sapiens) (UniProt Q969F8); experiment: Human kisspeptin (KISS1R) small molecule agonists, calcium flux assay in KISS1R-HEK293 cells (AID 1920064; active means well fitted curve in the direction sought with a large enough effect in the repeat runs; an effect the other way counts as inactive or inconclusive)
How it was run: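 Triplicate 15-concentration series were applied to dye-loaded human KISS1R HEK293 cells, and agonist-evoked calcium fluorescence was captured for 3 min.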

[5] = G protein-coupled receptor (GPCR) small molecule agonists, calcium flux assay: HEK293 wild type cell line counter screen (AID 1920065)
How it was run: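 Non-specific calcium responders were flagged by adding DMSO-dissolved compounds to dye-loaded cells and reading 480/540 nm fluorescence each second for 3 min; ATP served as positive control.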

[6] = p53 small molecule agonists, cell-based qHTS assay with rat liver microsomes (AID 1963578); further: potency means the concentration at half of the fitted maximal effect
How it was run: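 Metabolic activation is supplied by rat liver microsomes with NADPH (each 0.5 mg/mL final). p53RE-bla cells incubate with compound 16 h at 37 C; reporter activity is measured by LiveBLAzer fluorescence.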

[7] = p53 small molecule agonists, cell-based qHTS assay with rat liver microsomes: qHTS cell viability counter screen (AID 1963580); further: nearly all actives have a fitted effect of over 45% in size
How it was run: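 Rat liver microsome (0.5 mg/mL final) and NADPH (0.5 mg/mL final) co-incubation with compounds for 16 h at 37 C on HCT-116 p53RE-bla cells; cytotoxicity taken from intracellular ATP luminescence.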

[8] = p53 small molecule agonists, cell-based qHTS assay: qHTS cell viability counter screen (AID 1963581); further: nearly all actives have a fitted effect of over 45% in size
How it was run: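 Multiplexed with the reporter read, a CellTiter-Glo step (30 min, room temperature) gauges ATP-based viability of HCT-116 p53RE-bla cells after 16 h compound incubation at 37 C.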

[9] = p53 small molecule agonists, cell-based qHTS assay (AID 1963582; active means well fitted activation curve with a large enough effect in the signal ratio in the repeat runs, not every such curve was filed as active; the % refers to the signal ratio; further: potency means the concentration at half of the fitted maximal effect)
How it was run: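 Beta-lactamase reporter cells (p53RE-bla) treated with compounds for 16 h at 37 C; FRET substrate, 2 h, room temperature; fluorescence intensity.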

[10] = target: 5-hydroxytryptamine receptor 2A (Homo sapiens) (UniProt P28223); experiment: 5-hydroxytryptamine receptor 2A (HTR2A) small molecule antagonists, cell-based qHTS assay (AID 1963586); further: nearly all actives have a fitted effect of over 45% in size; further: potency means the concentration at half of the fitted maximal effect
How it was run: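 CHO cells stably expressing human HTR2A were plated for 18 h at 37 C, then loaded with calcium dye for 1 h. Compounds were preincubated 5 min at room temperature before DOI (4 nM solution) was added. Kinetic fluorescence was read for 3 min.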

[11] = target: 5-hydroxytryptamine receptor 2A (Homo sapiens) (UniProt P28223); experiment: 5-hydroxytryptamine receptor 2A (HTR2A) small molecule agonists, cell-based qHTS assay (AID 1963587); further: nearly all actives have a fitted effect of over 30% in size
How it was run: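 Kinetic calcium-flux fluorescence (2 min, 1 sec intervals) after compound addition in agonist mode. HTR2A-CHO cells were cultured 18 h, then dye-loaded 1 h at 37 C.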

[12] = target: Muscarinic acetylcholine receptor M1 (Homo sapiens) (UniProt P11229); experiment: Cholinergic receptor muscarinic 1 (CHRM1) small molecule antagonists, cell-based qHTS assay (AID 1963588); further: nearly all actives have a fitted effect of over 40% in size
How it was run: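 Compounds were tested at 15 concentrations in three independent runs. Dye-loaded CHRM1-CHO cells were exposed 5 min at room temperature before stimulation by acetylcholine added at 50nM. Intracellular calcium was read kinetically on FDSS for 3 min.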

[13] = target: Muscarinic acetylcholine receptor M1 (Homo sapiens) (UniProt P11229); experiment: Cholinergic receptor muscarinic 1 (CHRM1) small molecule agonists, cell-based qHTS assay (AID 1963589); further: nearly all actives have a fitted effect of over 35% in size
How it was run: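 qHTS, 15-point titration, 3 independent runs: compounds pin-transferred onto dye-loaded CHRM1-CHO cells (human M1), calcium fluorescence followed every second to detect agonism.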

[14] = cAMP Responsive Elements (CRE) small molecule agonists, cell-based qHTS assay (AID 1963590); further: potency means the concentration at half of the fitted maximal effect
How it was run: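 Quantitative HTS for CRE agonists: HEK 293T CRE-bla cells, overnight plating, 3 h compound incubation at 37 C/5% CO2, then 2 h room-temperature LiveBLAzer B/G FRET substrate loading.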

[15] = cAMP Responsive Elements (CRE) small molecule antagonists, cell-based qHTS assay (AID 1963591; active means well fitted inhibition curve with a large enough effect in the signal ratio in the repeat runs, not every such curve was filed as active; the % refers to the signal ratio)
How it was run: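 Fluorescence intensity from cleaved LiveBLAzer B/G substrate (2 h, room temperature) quantified CRE-bla activity in HEK 293T cells exposed 3 h to compound with 0.25 uM final NKH477.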

[16] = target: Beta-2 adrenergic receptor (Homo sapiens) (UniProt P07550); experiment: Adrenergic beta2 receptor (ADRB2) small molecule antagonists, cell-based qHTS assay (AID 1963592); further: nearly all actives have a fitted effect of over 50% in size; further: potency means the concentration at half of the fitted maximal effect
How it was run: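 Assay format: CHO-ADRB2 cells, 18-20hr seeding at 37C/5% CO2, then compound plus 1nM isoproterenol agonist mix for 0.5hr RT. Homogeneous time-resolved fluorescence cAMP detection after 1hr, expressed as 665/615 nm ratio.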

[17] = target: D(2) dopamine receptor (Homo sapiens) (UniProt P14416); experiment: Dopamine D2 receptor (DRD2) small molecule agonists, cell-based qHTS assay (AID 1963594); further: nearly all actives have a fitted effect of over 35% in size
How it was run: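 cAMP accumulation in DRD2-HEK293 cells measured by HTRF after 1 h detection; compounds added 10 min before NKH477 (200nM […]) forskolin-analogue stimulation, 30 min at room temperature, with Ro20-1724 present at 0.1 mM final.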

[18] = target: D(2) dopamine receptor (Homo sapiens) (UniProt P14416); experiment: Dopamine D2 receptor (DRD2) small molecule antagonists, cell-based qHTS assay (AID 1963595; active means well fitted inhibition curve with a large enough effect in the signal ratio in the repeat runs, with a control signal flat; the % refers to the signal ratio)
How it was run: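 Readout: HTRF cAMP, cAMP-d2 competing with cellular cAMP for anti-cAMP cryptate, read after 1 h. Cells: DRD2-HEK293. Conditions: 0.1 mM Ro20-1724, 12 nM quinpirole, 200 nM NKH477, 30 min RT.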

[19] = target: Beta-2 adrenergic receptor (Homo sapiens) (UniProt P07550); experiment: Adrenergic beta2 receptor (ADRB2) small molecule agonists, cell-based qHTS assay (AID 1963593);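 further: CHO cells stably overexpressing human ADRB2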
How it was run: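 CHO cells stably over-expressing ADRB2 were plated overnight at 37C, then dosed with compounds plus a stimulation mix containing 100uM IBMX and 25uM Ro-20-1724 for 0.5hr at room temperature. cAMP was measured by HTRF competition, 1hr.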

[20] = p53 small molecule agonists, cell-based qHTS assay with human liver microsomes: qHTS cell viability counter screen (AID 1963579); further: nearly all actives have a fitted effect of over 45% in size
How it was run: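 After the 460/530 nm beta-lactamase read, CellTiter-Glo was added to the same wells and luminescence measured after 30 min at room temperature, giving viability of p53RE-bla cells treated 16 h with compounds plus microsomes and NADPH.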

KiSS-1 receptor (Homo sapiens), sequence (Q969F8 whole entry, looked up): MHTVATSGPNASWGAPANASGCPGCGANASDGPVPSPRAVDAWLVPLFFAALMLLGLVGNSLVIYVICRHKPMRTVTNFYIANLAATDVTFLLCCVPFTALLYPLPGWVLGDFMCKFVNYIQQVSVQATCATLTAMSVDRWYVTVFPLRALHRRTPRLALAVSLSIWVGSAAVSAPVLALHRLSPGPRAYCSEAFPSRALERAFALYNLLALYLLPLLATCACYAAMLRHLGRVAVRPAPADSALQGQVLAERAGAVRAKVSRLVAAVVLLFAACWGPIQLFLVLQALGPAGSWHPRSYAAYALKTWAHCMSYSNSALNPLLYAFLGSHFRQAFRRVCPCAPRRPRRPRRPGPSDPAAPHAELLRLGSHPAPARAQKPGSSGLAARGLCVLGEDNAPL
D(2) dopamine receptor (Homo sapiens), sequence (P14416 whole entry, looked up): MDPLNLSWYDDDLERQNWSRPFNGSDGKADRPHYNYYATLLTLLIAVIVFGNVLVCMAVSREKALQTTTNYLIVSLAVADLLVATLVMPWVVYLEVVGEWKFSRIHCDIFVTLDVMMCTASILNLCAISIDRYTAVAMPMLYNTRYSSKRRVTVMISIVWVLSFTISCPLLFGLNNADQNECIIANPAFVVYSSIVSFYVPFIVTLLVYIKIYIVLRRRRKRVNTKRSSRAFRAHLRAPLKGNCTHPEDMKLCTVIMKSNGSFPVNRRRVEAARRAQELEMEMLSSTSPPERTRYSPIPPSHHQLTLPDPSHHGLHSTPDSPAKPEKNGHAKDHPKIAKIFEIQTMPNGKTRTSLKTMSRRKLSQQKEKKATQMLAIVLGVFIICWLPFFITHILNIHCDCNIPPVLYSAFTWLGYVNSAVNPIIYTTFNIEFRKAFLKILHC
Gonadotropin-releasing hormone receptor (Homo sapiens), sequence (P30968 whole entry, looked up): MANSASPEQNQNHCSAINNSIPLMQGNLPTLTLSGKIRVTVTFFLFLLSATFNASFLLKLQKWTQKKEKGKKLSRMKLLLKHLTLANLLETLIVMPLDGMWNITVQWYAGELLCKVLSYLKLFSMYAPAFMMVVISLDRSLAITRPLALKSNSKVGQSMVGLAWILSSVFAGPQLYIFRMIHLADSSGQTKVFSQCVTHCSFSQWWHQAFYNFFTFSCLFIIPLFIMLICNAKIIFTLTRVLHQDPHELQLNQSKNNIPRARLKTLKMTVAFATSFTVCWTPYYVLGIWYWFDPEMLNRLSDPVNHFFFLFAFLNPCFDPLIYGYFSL
Muscarinic acetylcholine receptor M1 (Homo sapiens), sequence (P11229 whole entry, looked up): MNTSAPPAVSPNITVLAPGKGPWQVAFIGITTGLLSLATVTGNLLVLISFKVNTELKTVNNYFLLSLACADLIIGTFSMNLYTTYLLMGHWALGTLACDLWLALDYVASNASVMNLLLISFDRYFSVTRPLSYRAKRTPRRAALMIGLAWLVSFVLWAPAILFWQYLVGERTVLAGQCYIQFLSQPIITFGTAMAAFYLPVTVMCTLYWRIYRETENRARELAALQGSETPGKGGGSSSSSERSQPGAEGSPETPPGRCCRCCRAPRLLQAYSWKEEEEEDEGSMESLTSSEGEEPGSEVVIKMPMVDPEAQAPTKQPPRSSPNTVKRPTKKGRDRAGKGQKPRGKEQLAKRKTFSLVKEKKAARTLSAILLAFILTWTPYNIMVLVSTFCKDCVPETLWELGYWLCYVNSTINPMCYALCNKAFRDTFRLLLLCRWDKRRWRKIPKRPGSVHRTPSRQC
5-hydroxytryptamine receptor 2A (Homo sapiens), sequence (P28223 whole entry, looked up): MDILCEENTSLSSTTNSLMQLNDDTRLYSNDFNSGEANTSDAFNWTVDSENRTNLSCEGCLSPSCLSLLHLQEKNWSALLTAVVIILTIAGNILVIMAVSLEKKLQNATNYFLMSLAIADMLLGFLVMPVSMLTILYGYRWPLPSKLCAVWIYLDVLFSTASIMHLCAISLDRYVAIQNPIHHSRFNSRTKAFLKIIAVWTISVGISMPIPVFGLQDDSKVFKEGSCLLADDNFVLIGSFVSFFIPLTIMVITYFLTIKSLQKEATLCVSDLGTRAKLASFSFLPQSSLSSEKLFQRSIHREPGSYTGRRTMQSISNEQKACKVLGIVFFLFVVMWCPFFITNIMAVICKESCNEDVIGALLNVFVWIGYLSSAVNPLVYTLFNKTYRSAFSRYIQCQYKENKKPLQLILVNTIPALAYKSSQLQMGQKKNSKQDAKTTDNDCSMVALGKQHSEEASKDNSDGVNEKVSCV
Beta-2 adrenergic receptor (Homo sapiens), sequence (P07550 whole entry, looked up): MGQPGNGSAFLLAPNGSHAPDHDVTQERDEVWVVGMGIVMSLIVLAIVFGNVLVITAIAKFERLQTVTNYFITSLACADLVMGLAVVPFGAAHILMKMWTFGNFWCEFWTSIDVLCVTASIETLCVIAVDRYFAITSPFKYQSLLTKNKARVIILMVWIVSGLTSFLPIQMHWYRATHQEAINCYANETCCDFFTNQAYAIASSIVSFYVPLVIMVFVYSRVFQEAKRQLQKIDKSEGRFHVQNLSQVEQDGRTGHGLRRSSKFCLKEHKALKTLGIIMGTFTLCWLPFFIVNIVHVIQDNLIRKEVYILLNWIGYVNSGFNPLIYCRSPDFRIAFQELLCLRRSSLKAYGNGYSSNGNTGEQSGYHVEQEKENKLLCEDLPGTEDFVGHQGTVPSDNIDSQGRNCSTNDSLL

Compound | Potency [1] | Potency [2] | Potency [3] | Potency [4] | Potency [5] | Potency [6] | Potency [7] | Potency [8] | Potency [9] | Potency [10] | Potency [11] | Potency [12] | Potency [13] | Potency [14] | Potency [15] | Potency [16] | Potency [17] | Potency [18] | Potency [19] | Potency [20]
CCCOC(=O)CCCCC(=O)OCCC | inactive | inactive | inactive | inactive | inactive | inactive | inactive | inactive | inactive | inactive | inactive | inactive | inactive | inactive | inactive | inactive | inactive | inactive |  | 
NC(=O)Cn1c(=O)cc(CCN2CCN(c3nccc4sccc34)CC2)c2ccc(F)cc21 | inactive | inactive | inactive | inactive | inactive | inactive | inactive |  | inactive |  | inactive |  | inactive |  |  | 27.3 µM (active) | inactive | inactive |  | 
Cc1ccc2nc(-c3ccc(N)cc3)sc2c1S(=O)(=O)O | inactive | 10.7 µM (active) | inactive | inactive | inactive | 17.9 µM (active) | inactive | inactive |  | inactive | inactive |  | inactive |  | inactive | inactive | inactive | inactive | inactive | 
Cc1ccc(C=O)cc1C | inactive | inactive | inactive | inactive | inactive |  | inactive | inactive | inactive | inactive | inactive | inactive | inactive | inactive | inactive | inactive |  | inactive |  | inactive
O=S(=O)(O)SSS(=O)(=O)O | inactive | inactive | inactive | inactive | inactive |  | inactive | inactive |  | inactive | inactive | inactive | inactive | inactive | inactive | inactive | inactive | inactive | inactive | inactive
Nc1nc2ccc(OC(F)(F)F)cc2s1 | inactive | inactive | inactive | inactive | inactive | inactive | inactive | inactive |  |  |  |  |  | inactive | inactive | inactive |  | inactive |  | 
Nc1nc(Cl)nc2c1ncn2[C@H]1C[C@H](O)[C@@H](CO)O1 | inactive | inactive | inactive | inactive | inactive |  | inactive | inactive | 0.572 µM (active) |  |  |  |  | 60.7 µM (active) |  | inactive | inactive | inactive |  | inactive
COC(=O)c1ccccc1OC | inactive | inactive | inactive | inactive | inactive |  | inactive | inactive |  | inactive | inactive | inactive | inactive | inactive | inactive | inactive | inactive | inactive | inactive | inactive
Cc1ccccc1OCC(=O)O | inactive | inactive | inactive | inactive | inactive |  | inactive | inactive |  | inactive | inactive | inactive | inactive | inactive | inactive | inactive | inactive | inactive | inactive | inactive
O=[N+]([O-])c1ccc(Cl)cc1Cl | inactive | inactive | inactive | inactive | inactive |  | inactive | inactive |  | inactive | inactive | inactive | inactive | inactive | inactive | inactive | inactive | inactive | inactive | inactive
CCCCCCCC/C=C\CCCCCCCC(=O)OC(CO)CO | inactive | 34.4 µM (active) | inactive | inactive | inactive |  | inactive | inactive |  | inactive | inactive | inactive | inactive | inactive | inactive | inactive | inactive |  |  | inactive
c1ccc(-c2nc[nH]c2-c2ccccc2)cc1 | inactive | inactive | inactive | inactive | inactive |  | inactive | inactive |  | 3.65 µM (active) | inactive | inactive | inactive | inactive | inactive | inactive | inactive | inactive | inactive | inactive
C#CC(O)C(CC)CCCC (stereo not given) | inactive | inactive | inactive | inactive | inactive |  | inactive | inactive |  | inactive | inactive | inactive | inactive | inactive | inactive | inactive | inactive | inactive | inactive | inactive
CN(C)C(C)(C)CO | inactive | inactive | inactive | inactive | inactive |  | inactive | inactive |  | inactive | inactive | inactive | inactive | inactive | inactive | inactive | inactive | inactive | inactive | inactive
CC(=O)OCC(=O)[C@@]1(O)[C@H](C)C[C@H]2[C@@H]3CCC4=CC(=O)C=C[C@]4(C)[C@@]3(F)[C@@H](O)C[C@@]21C | inactive | inactive | inactive | inactive | inactive |  | inactive | inactive |  | inactive | inactive | inactive | inactive | inactive | inactive | inactive | inactive |  |  | inactive
CCC/C=C(\C=O)CC | inactive | inactive | inactive | inactive | inactive |  | inactive | inactive |  | inactive | inactive | inactive | inactive | inactive | inactive | inactive | inactive | inactive | inactive | inactive
